Tau fluor cs – Counterscreen qHTS for Inhibitors of Tau Fibril Formation, Fluorescence Polarization | tau K18 P301L Alexa594 fluorescence, heparin fibrillization | Potency, µM (top dose mostly 57.7 µM), without a hit: top-dose activity change, negative = decrease | 0.93% of 280,000 active | AID 1463, 2008; note: potency is the fitted concentration of half-maximal effect; nearly all actives have a fitted effect of over 55% in size
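Human K18 P301L tau (15 uM unlabeled plus 0.24 uM Alexa 594-labeled, final) in 100 mM sodium acetate pH 7 was mixed with compound and 20 uM heparin and incubated 6 hr at 37 C.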
Coupling enz – qHTS Assay for Inhibitors of Fructose-1,6-bisphosphate Aldolase from Giardia Lamblia: Coupling assay counterscreen. 0.67% of 290,000 active. coupling enzyme system counterscreen, AmpLite Red fluorescence. activity change, negative = inhibition, % at 58.2 µM, hits read low; in the data active = activity change below about -30%
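Coupling enzymes only (glyceraldehyde-3-phosphate) + compound, at 57.5 uM final, 10 min RT; add substrate/coupling/AmpLite Red mix, 20 min RT; fluorescence ex 525/em 598 nm. Actives flag coupling-system interference.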
Tau ThT inhib – qHTS for Inhibitors of Tau Fibril Formation, Thioflavin T Binding | AID 1460, 2008 | 2.1% of 270,000 active | Potency, µM (series often up to 57.4 µM), inactives show at the top dose activity, negative = inhibition, most hits filed as inhibitors | recombinant tau K18 P301L (four-repeat tau fragment), heparin-induced fibrillization, ThT fluorescence; note: potency is the fitted concentration of half-maximal effect; nearly all actives have a fitted effect of over 55% in size
Target sequence (P10636 561-689 P618L limits assumed): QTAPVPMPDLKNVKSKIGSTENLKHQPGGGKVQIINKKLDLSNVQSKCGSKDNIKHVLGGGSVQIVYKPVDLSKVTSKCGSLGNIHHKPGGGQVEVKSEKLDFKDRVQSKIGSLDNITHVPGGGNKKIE
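Heparin-induced fibrillization of the P301L-mutant K18 repeat-domain fragment of human tau was followed by ThT binding in quantitative high-throughput format.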
Sfp PPTase inh – qHTS Assay for Inhibitors of Bacillus subtilis Sfp phosphopantetheinyl transferase (PPTase); 4'-phosphopantetheinyl transferase ffp (Bacillus subtilis), Q9F4F7; Biochemical Sfp PPTase activity, qHTS; Potency, µM, without a hit: largest response in the series, negative = inhibition, hits mostly inhibitors; 3.5% of 310,000 active; AID 1490, 2009;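 note: the enzyme is Sfp with the accession as filed and its product quenches rhodamine fluorescence; potency is the fitted concentration of half-maximal effect; 0% = enzyme reaction without inhibitor and -100% = no enzyme wells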
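Fluorescence-quenching assay: 15 nM Sfp-PPTase preincubated 15 min at room temperature with compound, then 5 uM rhodamine-CoA and 12.5 uM BHQ-2-labelled YbbR peptide added. Fluorescence (ex 525/em 598 nm) read at start and after 30 min; difference gives rate.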
Tau FP inhib – qHTS for Inhibitors of Tau Fibril Formation, Fluorescence Polarization; Potency, µM (titrated, usually from 57.7 µM), without a hit: top-dose activity, negative = inhibition, actives largely listed as inhibitors; 0.39% of 280,000 active; Microtubule-associated protein tau (Homo sapiens), P10636; K18 P301L tau heparin fibrillization, Alexa594 FP, 6 h; note: potency is the fitted concentration of half-maximal effect; nearly all actives have a fitted effect of over 55% in size
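Compound effects on tau fibrillization are measured by Alexa 594 fluorescence polarization (ex 555, em 632 nm). K18 P301L tau is used at 15 uM with 0.24 uM labeled tracer, and 20 uM heparin induces aggregation over 6 hr at 37 C.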
Numbers without * were called inactive; ? = inconclusive; / = no result given; [ ] = another dose, or the depositor's remark. Rows were chosen to be rich in hits. Some 5.2% of all compounds tested hit in one or more screens of this group. Unless noted, calls come from the whole dose curve; as a rule, active = well fitted curve in the direction sought with a large enough effect; inconclusive = small, poorly fitted or top-dose-only effect, or another doubt; inactive = no such curve, though single readings can be large; an effect the other way counts as inactive or inconclusive. Unless noted, % is set by controls: 0 for no effect and ±100 for the full control effect.

SMILES	Tau fluor cs	Coupling enz	Tau ThT inhib	Sfp PPTase inh	Tau FP inhib
CC(=O)Nc1nonc1-c1nnc(SCc2cccc(Br)c2)n1C	-9%	/	3%	/	-10%
N[C@@H](Cn1cc(F)c(=O)[nH]c1=O)C(=O)O	-2%	3	-6%	56µM*	7%
CCc1nnc(NC(=O)CSc2nc3c(cc2C#N)CCCC3)s1	-19%	2	3.2µM*	11%	1%
CCOc1ccc(-c2cc3c(=O)n(Cc4nc(-c5ccc(OCC)c(OC)c5)oc4C)ccn3n2)cc1Cl	-8%	/	-5%	/	-1%
CCOC(=O)c1cnc(-n2nc(C)cc2C)nc1NCCc1ccccc1	1%	-4	-15%	50µM*	-3%
Cc1ccccc1NS(=O)(=O)c1ccc2[nH]c3c(c2c1)CCCCC3	14µM*[quencher]	/	-11%	/	5%
COc1cc(-c2nc3cccc(C)n3c2Nc2ccc3c(c2)OCCO3)ccc1O	18µM*[quencher]	/	?	/	4%
N#CC1=C(SCC(=O)c2ccc(Br)cc2)NC2=C(C(=O)CCC2)C1c1ccco1 (stereo not drawn)	?	-1	14µM*	-24%	-15%
CCc1ccccc1-n1c(N)c(C(=O)OC)c2nc3ccccc3nc21	-12%	/	-4%	/	4%
CC(C)(C)c1ccc(S(=O)(=O)N2CCN(CCC#N)CC2)cc1	-7%	2	-4%	18%	-9%
CC(=O)Oc1c(Br)cc(N(C(C)=O)S(=O)(=O)c2ccccc2)c2ccccc12	/	-45*	/	35µM*	/
c1ccc(C2Oc3ccccc3C3CC(c4cccs4)=NN32)cc1 (stereo not drawn)	-21%	2	?	-3%	-14%
CC(C)(C)c1ccc(S(=O)(=O)c2cn(CC(=O)Nc3ccccc3)c3ccccc3c2=O)cc1	-10%	/	6%	/	?
CCC(=O)OCC(=O)[C@@]1(OC(=O)CC)[C@H](C)C[C@@H]2[C@H]3CCC4=CC(=O)C=C[C@]4(C)[C@]3(Cl)[C@@H](O)C[C@@]21C	/	-3	/	30%	/
O=C(Nc1ccccc1Cl)c1ccccc1	-2%	0	-5%	9%	3%
CCOc1cc(C(=O)N2CC(=O)Nc3ccc(C)cc3C2c2ccccc2)cc(OCC)c1OCC (stereo not drawn)	-8%	/	-12%	/	4%
CCOC(=O)C(C)Sc1nnc2ccc3ccccc3n12 (stereo not drawn)	-2%	/	3%	/	6%
Cc1cc(Nc2cccc(C(F)(F)F)c2)nc2ccc(NC(=O)c3cccnc3)cc12	8.9µM*[quencher]	/	-17%	/	?
Cc1ccc(C(=O)Nc2ccc(N3CCCC3)cc2)c(C)c1	-26%	0	14µM*	3%	2%
C#CC(C)(CC)NC(=O)Cn1nnc(-c2ccc(OCc3ccccc3F)cc2)n1 (stereo not drawn)	-13%	/	7%	/	-12%
O=C(O)CCNC(=O)/C(=C\c1ccco1)NC(=O)c1ccco1	/	-10	/	79µM*	/
Cc1c(F)c(N2CCNC(C)C2)cc2c1c(=O)c(C(=O)O)cn2C1CC1 (stereo not drawn)	/	/	/	16%	/
O=C1c2[nH]nc(-c3ccc(Br)cc3)c2C(c2cccc(O)c2)N1c1ccc(Cl)cc1 (stereo not drawn)	?	/	10%	/	13µM*
C=CCOc1ccc(/C=C2/C(=O)ON=C2C)cc1OC	/	3	/	45µM*	/
Cc1ccc(S(=O)(=O)c2nc(Nc3ccccc3)sc2Cl)cc1	14µM*[quencher]	1	-1%	15%	?
SMILES	Tau fluor cs	Coupling enz	Tau ThT inhib	Sfp PPTase inh	Tau FP inhib
Cc1cccc(C(=O)Nc2cccc(C(=O)OCc3cc(=O)n4nc(C5CC5)sc4n3)c2)c1	-4%	/	?	/	-6%
Cc1ccc(OC(=S)Nc2ccc(F)cc2)cc1	3%	0	4%	17%	3%
CC(=O)OCC1=C(C(=O)O)N2C(=O)C(NC(=O)Cc3cccs3)C2SC1 (stereo not drawn)	-30%	-2	20µM*	-52%	?
CCc1c(C)sc(NC(=O)c2cc(C)no2)c1C#N	-12%	2	?	?	9%
CCC1CC=CC2C1C(=O)N(Cc1ccccc1)C2c1cc(C)ccc1F (stereo not drawn)	/	-2	/	-9%	/
CSc1nccn1C(=O)c1ccccc1[N+](=O)[O-]	/	-22	/	40µM*	/
O=C(NCc1ccco1)c1cc(=O)c2ccccc2o1	-6%	1	-4%	5%	-4%
Clc1cccc(N/N=C/c2ccc(N3CCOCC3)cc2)c1	?	-1	?	8%	14%
O=C(NCC1CCCO1)C1c2ccccc2Oc2ccccc21 (stereo not drawn)	0%	0	1%	28%	-7%
O=C(O)c1cc(-c2ccc(/C=C3/SC(=S)N(Cc4ccccc4)C3=O)o2)ccc1Cl	2%	-2	10µM*	50µM*	-6%
C1CSC2(N1)C1CC3CC2CC(C1)C31NCCS1 (stereo not drawn)	-21%	0	?	20µM*	?
COC(=O)c1ccc(CSc2n[nH]c(=S)s2)o1	-2%	6	-7%	-27%	4%
Cc1ccc(NC(=O)CC2Nc3cccc4cccc(c34)NC2=O)cc1 (stereo not drawn)	14µM*[quencher]	/	14µM*	/	?
Cc1cc(C)nc(N/N=C/C2=C(N3CCOCC3)C(=C\c3ccc(Cl)cc3)/CC2)n1	-12%	-5	11µM*	-29%	-9%
CCCOC(=O)c1ccc(Oc2cn[nH]c2-c2ccc(O)cc2O)cc1	5µM*[quencher]	2	?	11%	?
Cc1occc1C(=O)N/N=C/c1ccccn1	-5%	0	-11%	63µM*	-9%
COc1ccccc1-c1cc(=O)c2cccc(OC)c2o1	-23%	0	?	3%	-15%
Oc1[nH]c2ccccc2c1C=Nc1ccc2c(c1)OCCO2	?	-7	11µM*	-15%	16%
Cc1[nH]n(-c2cccc3ccccc23)c(=O)c1/C=N/c1sc2c(c1C#N)CCC2	-24%	9	?	79µM*	-7%
CCCOc1ccc(CNC(=O)C2CCCN(c3nc4c(C)cc(C)cc4s3)C2)cc1 (stereo not drawn)	-17%	/	-13%	/	1%
Nc1c(C(=O)Nc2ccccc2Br)sc2nc(-c3cccs3)ccc12	3.2µM*[quencher]	/	?	/	?
COc1ccc(C(=O)NCC(c2ccc3c(c2)OCO3)N2CCOCC2)cc1OC (stereo not drawn)	1%	/	1%	/	2%
Cc1oc2ncn(CC(C)C)c(=O)c2c1C(=O)NCCCN1CCC(C)CC1	-7%	/	-4%	/	-3%
Cc1cc2c(cc1C)N(C(=O)CSc1nncn1C)C(C)(C)c1ssc(=S)c1-2	-22%	4	20µM*	-13%	4%
CCOC(=O)c1cc(C)n(CC2CCC(C(=O)Nc3ccc(Cl)cc3)CC2)c1C (stereo not drawn)	-21%	/	-3%	/	-3%
COc1cccc(-c2nnc(SCC(=O)NCc3ccc4c(c3)OCO4)n2Cc2ccco2)c1	-12%	3	-17%	40µM*	2%

High-throughput results (PubChem)
